Assay outcomes from PubChem.
A selection: hits, their analogues and other compounds. The true share with any hit is near 0.13%.
GFP derepression = derepresses silenced GFP locus in mouse C127i cells. mouse C127i GFP locus derepression, cytometry, 30 h. Potency, µM (highest dose often 46.1 µM), inactives show at the top dose GFP derepression (activation). 0.09% of 68,000 active. AID 597; note: % of control where 0% means no effect
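Murine C127i mammary cells carrying a silenced, stably integrated CMV-driven GFP reporter were treated with compound for 30 hours at 37 C. After PBS washes, GFP-positive cells were counted by laser-scanning microplate cytometry.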
HBB splicing = alters splicing of the hemoglobin beta chain. HBB splicing reporter cell assay, activation; EGFP reporter with mutant IVS2-654 intron; response scale: normalised to 500 nM splice-correcting PNA. 0.06% of 65,000 active. Potency, µM (series often up to 46.1 µM), inactives show top-dose activation, hits mostly activators. AID 925; note: potency is the fitted concentration of half-maximal effect; 0% is about no effect
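HeLa cells stably expressing EGFP interrupted by mutant beta-globin intron 2 (IVS2-654), 500/well in 2% FCS. Treated with compound for 2 days at 37C. Splicing correction scored as total well GFP intensity (488 nm excitation, 500-520 nm emission); 500 nM antisense PNA served as control.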
Ub-GFP proteasome = proteasome inhibitors stabilizing ubiquitin-GFP reporter; Ubiquitin-GFP reporter cells, proteasome inhibition, GFP fluorescence; response scale: untreated = 0%, 10 µM MG-132 = 100%; Potency, µM (doses to about 45.9 µM), for the others: at the top dose activation (GFP accumulation), actives largely listed as activators; 67,000 tested, under 10 active; active = well fitted activation curve with a large enough effect, not every such curve was filed as active; note: potency is the fitted concentration of half-maximal effect
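Proteasome blockade was scored as a rise in GFP-expressing U2OS cells carrying a ubiquitin(G76V)-GFP construct, imaged after 4 hr compound treatment at 37 °C across a 46 uM–2.9 nM series.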
The depositor's hits bear a star; / = no result given; ! = repeats disagree; [ ] = dose if it differs, or a comment. Unless noted, calls come from the whole dose curve; as a rule, active = well fitted curve in the direction sought with a large enough effect; inconclusive = small, poorly fitted or top-dose-only effect, or another doubt; inactive = no such curve, though single readings can be large; an effect the other way counts as inactive or inconclusive.

SMILES	GFP derepression	HBB splicing	Ub-GFP proteasome
c1ccc2c(c1)[nH]c1cnccc12	6%[20.6 µM]	/	/
CC(C)C[C@H]1C(=O)N2CCC[C@@H]2[C@]2(O)O[C@](NC(=O)[C@H]3C=C4c5cccc6[nH]cc(c56)C[C@H]4N(C)C3)(C(C)C)C(=O)N12	-2%[9.22 µM]	/	-1%
Cc1ccc(O)cc1C	/	1%	/
Cc1ccc2ccccc2c1C	/	0%	/
Cc1c2ccncc2c(C)c2c1[nH]c1ccccc12	13µM*!	13µM*	-5%[20.5 µM]
CC(C)(C)C(=O)C1C(=O)c2ccccc2C1=O	/	16µM*	/
